Source: PubChem BioAssay (NCI)
About 83,000 compounds went through this panel and 20% of them were active in at least one assay; those are over-represented in the sample as a whole.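 Negative percent growth values reflect cell death: -40 means 40% of the cells present at the start died, and -100 means all died.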 The source made the active and inactive calls. The calls were made as follows: active = growth percent below 10; inactive = the rest.

Experiments:
Experiment in all cases: NCI-60 one-dose screen, 48 h (100 = growth as untreated, 0 = no growth, -100 = all killed)
Conditions in all cases: 10 µM unless noted
[1] = tested on: HCT-15 colon
[2] = tested on: HT29 colon
[3] = tested on: SNB-75 CNS
[4] = tested on: SNB-19 CNS
[5] = tested on: U251 CNS
[6] = tested on: SK-MEL-5 melanoma
[7] = tested on: LOX IMVI melanoma
[8] = tested on: SK-MEL-2 melanoma
[9] = tested on: EKVX NSCLC
[10] = tested on: SN12C renal
[11] = tested on: UO-31 renal
[12] = tested on: TK-10 renal
[13] = tested on: ACHN renal
[14] = tested on: CAKI-1 renal
[15] = tested on: A498 renal
[16] = tested on: CCRF-CEM leukemia
[17] = tested on: MOLT-4 leukemia
[18] = tested on: UACC-62 melanoma
[19] = tested on: SK-MEL-28 melanoma
[20] = tested on: PC-3 prostate

Measured: growth

COC(=O)[C@]12CC[C@@H](C)[C@H](C)[C@@H]1C1=CC[C@@H]3[C@@]4(C)C=C(O)C(=O)C(C)=C4CC[C@@]3(C)[C@]1(C)CC2
inactive: [1] 25.2% | [2] 11.7% | [3] 63% | [4] 59.9% | [5] 43.4% | [6] 29.5% | [7] 16.5% | [8] 27% | [10] 18.9% | [11] 34.3% | [12] 14.6% | [13] 22.4% | [14] 33.4% | [15] 81.5%
active: [9] 1.05% | [16] -26.2% | [17] -15.9%

COc1cccc(-c2nn(-c3ccccc3)cc2-c2ccnc(NCCNS(=O)(=O)c3ccccc3)c2)c1
inactive: [1] 20.3% | [2] 16.9% | [3] 67.7% | [4] 42.6% | [5] 34.8% | [6] 17.1% | [7] 41% | [8] 21% | [9] 47.2% | [10] 36.1% | [11] 14.5% | [12] 43.8% | [13] 28.9% | [14] 43.7% | [15] 47.7% | [16] 12.2% | [17] 12.8%

COc1ccc(-c2nc3ncccn3c2-c2nc3ccc(Br)cc3[nH]2)cc1
inactive: [1] 84.6% | [2] 88.9% | [3] 86.8% | [4] 89.9% | [5] 89.7% | [6] 74.9% | [18] 76.5% | [19] 92.6% | [8] 83.5% | [10] 89% | [11] 84.4% | [12] 101% | [13] 88.6% | [14] 93.7% | [15] 75.5%

C/C(=C(/c1ccccc1)c1ccc(N2C(=O)c3cccc4c(NCc5ccccc5)ccc(c34)C2=O)cc1)c1ccccc1
inactive: [1] 103% | [2] 112% | [3] 94.6% | [4] 96.8% | [20] 82.1% | [6] 99.3% | [18] 80.3% | [19] 107% | [8] 107% | [9] 75.3% | [10] 92% | [11] 68.8% | [12] 145% | [13] 94.8% | [14] 84.5% | [15] 107% | [16] 89.1% | [17] 88.9%

C=C(C)[C@@H]1CC[C@]2(C=NCCCNCCCCNCCCN)CC[C@]3(C)[C@H](CC[C@@H]4[C@@]5(C)CCCNC(C)(C)[C@@H]5CC[C@]43C)[C@@H]12
inactive: [1] 82.6% | [2] 39% | [3] 114% | [4] 88.3% | [6] 96% | [18] 100% | [19] 111% | [8] 132% | [9] 102% | [10] 91.1% | [11] 92.1% | [12] 120% | [13] 105% | [14] 80.6% | [15] 95.6% | [16] 94.4% | [17] 93.4%

N=C(N)c1ccc(-c2ccc(-c3cc(F)cc(F)c3)o2)nc1
inactive: [1] 77.4% | [2] 26.2% | [3] 72.1% | [4] 93.2% | [20] 82.4% | [6] 88.7% | [18] 96.3% | [19] 98.7% | [8] 106% | [9] 90.4% | [11] 69.8% | [13] 90% | [14] 78.5% | [15] 90.3% | [17] 73.8%
active: [16] -35.6%

Cn1cccc1/C=C1/SC(=S)N(CCc2ccc(O)cc2)C1=O
inactive: [1] 22.7% | [2] 94.9% | [3] 41.2% | [4] 47.2% | [20] 69% | [6] 44.2% | [18] 24.9% | [19] 57.3% | [8] 64.7% | [9] 61% | [10] 60% | [11] 53.7% | [13] 59.9% | [14] 44.7% | [15] 81.8% | [16] 21.9% | [17] 31%

Oc1ccc(CCC2CCCC(CCc3ccc(OCCF)cc3)N2)cc1 (stereo not given)
inactive: [1] 88.1% | [2] 87.2% | [3] 78.7% | [4] 101% | [20] 87.8% | [6] 90% | [7] 98.7% | [8] 104% | [9] 105% | [10] 89.6% | [11] 72% | [12] 96.7% | [13] 99.8% | [14] 89.2% | [15] 96.9% | [17] 76.2%

COc1cc(-c2cc3ncccc3c3nc(OCCN(C)C)c4cccnc4c23)cc(OC)c1OC
active: [2] 9.99% | [3] -36.8% | [6] -7.91% | [7] -43.5% | [10] 2.68% | [11] -70% | [12] -82.7% | [13] -74.5% | [14] -37.3% | [15] -72.6% | [17] 2.03%
inactive: [1] 23.1% | [4] 15% | [20] 16.2% | [19] 31.6% | [8] 19.8% | [9] 32.8% | [16] 14.5%

COc1ccc(/C(=C\c2ccc3c(c2)OCO3)C(=O)Nc2nc3ccccc3s2)cc1OC
inactive: [1] 90.1% | [2] 90.3% | [3] 94.3% | [4] 101% | [20] 92.1% | [6] 101% | [18] 97.8% | [7] 102% | [19] 106% | [8] 92.6% | [10] 102% | [12] 96.6% | [14] 79% | [15] 78.8% | [17] 74.4%
active: [11] -6.51%

CCN(CC)CCCCCCNc1ccnc2cc(Cl)ccc12
inactive: [1] 92.6% | [2] 27% | [3] 87% | [4] 113% | [20] 87% | [6] 80.8% | [7] 78% | [19] 106% | [8] 128% | [9] 76.5% | [10] 84.9% | [11] 86.1% | [12] 113% | [13] 111% | [14] 84.2% | [15] 118% | [16] 113% | [17] 101%
